The whole screen tested about 66,000 compounds, of which about 960 (1.5%) showed an effect of 50% or more. Only a selection was taken, and strong results are over-represented in it overall.
System: Trypanosoma brucei
Assay: Trypanosoma brucei 72 hour study
Format: functional, organism-based
Set-up: scale not given: in the data most compounds retested in dose-response had high values

Cc1ccc(CN2CCc3nnc(COCCN(C)C)n3CC2)o1.O=C(O)C(F)(F)F.O=C(O)C(F)(F)F
Percent Effect (30.3 µM, […]): -5.489%

Cc1ccc2c(n1)N(CC1CC1)CCN(Cc1cnn(C)c1)C2
Percent Effect (30.3 µM, […]): -21.1%

Nc1nccc(-c2c[nH]nc2C2CCCCC2)n1
Percent Effect (30 µM, 30.03 µM): 44.22%

CN1CCCN(c2nccc(-c3c[nH]nc3C3CCCCC3)n2)CC1
Percent Effect (30 µM, 30.03 µM): 98.42%

CN1CCN(c2nccc(-c3cncnc3C3CCCCC3)n2)CC1
Percent Effect (30.3 µM, […]): -9.341%

c1cc(-c2c[nH]nc2C2CCCCC2)nc(N2CCCCCC2)n1
Percent Effect (30.3 µM, […]): 99.82%

c1cc(-c2cn3nccc3nc2C2CCCCC2)nc(N2CCCC2)n1
Percent Effect (30.3 µM, […]): 41.66%

CN1CCCN(c2nccc(-c3cncnc3C3CCCCC3)n2)CC1
Percent Effect (30.3 µM, […]): -3.717%

CN1CCCN(c2nccc(-c3c[nH]c4ccc(Br)cc34)n2)CC1
Percent Effect (30.3 µM, […]): 99.21%

NC(=O)C1CCN(c2nccc(-c3c[nH]nc3C3CCCCC3)n2)CC1
Percent Effect (30.3 µM, […]): 100.2%

CN1CCCN(c2nccc(-c3cc(C(=O)O)ccn3)n2)CC1
Percent Effect (30 µM, 30.03 µM): -37.76%

NC(=O)[C@H]1CCCN(c2nccc(-c3c[nH]nc3-c3cccnc3)n2)C1
Percent Effect (30.3 µM, […]): -17.38%

Cc1ccnc(N2CCC(C(N)=O)CC2)n1
Percent Effect (30.3 µM, […]): -17.59%

CN1CCCN(c2nccc(-c3c[nH]nc3-c3ccncc3)n2)CC1
Percent Effect (30.3 µM, […]): 10.61%

Cc1nnsc1C(=O)N1CCCC(n2nnc3cc(F)ccc32)C1 (centres undefined)
Percent Effect (30.3 µM, […]): 2.47%

CC1COCCN1Cc1nc(-c2ccsc2)no1 (centres undefined)
Percent Effect (30.3 µM, […]): -0.3401%
Percent Effect (10 mM, 10 mM as filed; unlikely as a test dose): -39.38%

CC(C)N1CCO[C@@H]2CN(S(=O)(=O)c3cccs3)CC[C@@H]2C1.O=C(O)C(F)(F)F
Percent Effect (30.3 µM, […]): -39.91%

COc1ccc(OC)c(CN2CCc3nc4ccsc4c(=O)n3CC2)c1.Cl
Percent Effect (30.3 µM, […]): 12.93%

OC[C@@H]1CCCN1c1nccc(-c2c[nH]nc2-c2ccncc2)n1
Percent Effect (30.3 µM, […]): 21.87%

OC[C@H]1CCCN1c1nccc(-c2c[nH]nc2C2CCCCC2)n1
Percent Effect (30.3 µM, […]): 98.96%

OC[C@H]1CCCN1c1nccc(-c2cncnc2C2CCCCC2)n1
Percent Effect (30.3 µM, […]): -14.29%

CCc1noc(C(C)N(C)CC(=O)Nc2ccc(Br)cc2C)n1 (centres undefined)
Percent Effect (30 µM, 30.03 µM): -22.21%

COc1ncccc1CN1C[C@@H]2COC[C@]2(COCC(=O)N(C)C)C1.O=C(O)C(F)(F)F.O=C(O)C(F)(F)F
Percent Effect (30 µM, 30.03 µM): -7.446%

CC(C)(C)c1nccc(C2(c3ccccc3Cl)CCNCC2)n1
Percent Effect (30 µM, 30.03 µM): 98.68%

Clc1ccccc1C1(c2ccnc(C3CCCC3)n2)CCNCC1
Percent Effect (30 µM, 30.03 µM): 101.7%

Clc1ccccc1C1(c2ccnc(CC3CC3)n2)CCNCC1
Percent Effect (30 µM, 30.03 µM): 25.18%

Clc1ccccc1C1(c2ccnc(-c3ncccn3)n2)CCNCC1
Percent Effect (30 µM, 30.03 µM): 30.19%

CC(C)c1nccc(C2(c3ccccc3Cl)CCNCC2)n1
Percent Effect (30 µM, 30.03 µM): -6.514%

Clc1ccccc1C1(c2ccnc(C3CC3)n2)CCNCC1
Percent Effect (30 µM, 30.03 µM): -58.64%

CC1(C)CC(N(Cc2ccccc2)Cc2ncc[nH]2)CC(C)(C)N1.O=C(O)CC(O)(CC(=O)O)C(=O)O
Percent Effect (30.3 µM, […]): 10.45%

CCN1CCN(C)C2(CCN(Cc3ccsc3)CC2)C1=O.O=C(O)C(F)(F)F.O=C(O)C(F)(F)F
Percent Effect (30.3 µM, […]): -66.4%

O=C(O)C(F)(F)F.O=C1COC2(CCN(Cc3ccoc3)CC2)CN1
Percent Effect (30 µM, 30.03 µM): -33.82%

O=C(O)C(F)(F)F.O=C(c1cnccn1)N1CCCC2(CCN(c3ncccn3)C2)C1 (centres undefined)
Percent Effect (30 µM, 30.03 µM): -0.826%

CC(=O)N1CCN(S(=O)(=O)c2ccc(C)c(F)c2)CC1
Percent Effect (30 µM, 30.03 µM): 0.5413%

c1ccc2c(c1)CCN(c1nc(N3CCOCC3)c3nn[nH]c3n1)C2
Percent Effect (30.3 µM, […]): -17%

Cc1nc(CO[C@@H]2CN(Cc3ccsc3)[C@@H]3COC[C@@H]32)cs1.O=C(O)C(F)(F)F
Percent Effect (30 µM, 30.03 µM): -15.95%

CC(C)COCCC(=O)NCc1cn2cc(Br)ccc2n1
Percent Effect (30 µM, 30.03 µM): -7.155%

CCOCCOC(C)C(=O)NCc1cn2cc(Br)ccc2n1 (centres undefined)
Percent Effect (30 µM, 30.03 µM): 14.67%

CCOCCCC(=O)NCc1cn2cc(Br)ccc2n1
Percent Effect (30 µM, 30.03 µM): 54.92%

OC1(CNCCN2CCCc3ccccc32)CCNC1 (centres undefined)
Percent Effect (30.3 µM, […]): 6.012%

OC1(CNCCCN2CCc3ccccc32)CCNC1 (centres undefined)
Percent Effect (30.3 µM, […]): 99.09%

OC1(CNCCCN2CCCc3ccccc32)CNCCOC1 (centres undefined)
Percent Effect (30.3 µM, […]): 12.14%

Cl.O=C(CCn1c(C(F)(F)F)cc2cccnc21)N1CCOCC1
Percent Effect (30.3 µM, […]): -52.3%

CN(CCOc1cccc(F)c1)Cc1nc2c(cnn2C)c(=O)[nH]1
Percent Effect (30.3 µM, […]): -16.26%

Cc1cc(O)c(OCC(=O)/N=c2\[nH]c(C)c(C)s2)cn1
Percent Effect (30 µM, 30.03 µM): -31.23%

CC(C)CNc1nc(C(=O)/N=c2\[nH]nc(C(C)(C)C)s2)cs1
Percent Effect (30 µM, 30.03 µM): -9.789%

Cc1cccc(NC(=O)c2csc(NCC(C)C)n2)n1
Percent Effect (30 µM, 30.03 µM): -6.262%

Cc1cnc(NC(=O)c2csc(NCC(C)C)n2)s1
Percent Effect (30 µM, 30.03 µM): 4.824%

Cc1cs/c(=N/C(=O)c2csc(NCC(C)C)n2)[nH]1
Percent Effect (30 µM, 30.03 µM): 86.34%

Cc1[nH]/c(=N\C(=O)c2csc(NCC(C)C)n2)sc1C
Percent Effect (30 µM, 30.03 µM): 99.84%

O=C(O)C(F)(F)F.O=C(c1cscn1)N1CC[C@@H]2[C@@H]1CCN2C1CCOCC1
Percent Effect (30.3 µM, […]): -53.41%

O=C(O)C(F)(F)F.O=C(c1ccccn1)N1CCc2ncc(Cn3cccn3)n2CC1
Percent Effect (30.3 µM, […]): -7.142%

Cc1ccc(S(=O)(=O)N2C[C@H]3C[C@H](NC(=O)c4cnn(C)c4)[C@H]3C2)cc1
Percent Effect (30.3 µM, […]): -2.175%

COc1c(CNCc2cccc(Cn3ccnc3C)c2)c(C)nn1C.Cl
Percent Effect (30.3 µM, […]): -2.374%
Percent Effect (10 mM, 10 mM as filed; unlikely as a test dose): -46.4%

CC(C)c1nc2c(n1C)CCN(Cc1nc(-c3ccoc3)no1)C2
Percent Effect (30.3 µM, […]): -0.2084%

Cn1c(C2CC2)nc2c1CCN(Cc1nc(-c3ccsc3)no1)C2
Percent Effect (30.3 µM, […]): -7.992%

CC(C)c1nc2c(n1C)CCN(Cc1nc(-c3ccsc3)no1)C2
Percent Effect (30 µM, 30.03 µM): 59.36%

COc1ccc(CN(C)[C@@H]2COC[C@H]2c2ccc(F)cc2)c(OC)c1.O=C(O)CC(O)(CC(=O)O)C(=O)O
Percent Effect (30.3 µM, […]): 4.622%

Br.CCOc1ccc(N(CC(=O)c2ccccc2)C2=NCCCCC2)cc1
Percent Effect (30 µM, 30.03 µM): 25.81%

COc1ccccc1CN1C[C@@H]2CN(C(C)=O)CCO[C@@H]2C1.O=C(O)C(F)(F)F
Percent Effect (30.3 µM, […]): -77.53%

CN(Cc1nc(N2CCCC2)ncc1-c1ccncc1)C(=O)C(C)(C)C.Cl
Percent Effect (30.3 µM, […]): 34.69%

CN(Cc1ccoc1)C(=O)C1(Oc2ccc(Cl)cc2)CCNCC1
Percent Effect (30.3 µM, […]): 99.82%

Cc1ccc(OC2(C(=O)NC(C)Cc3ccncc3)CCNCC2)cc1 (centres undefined)
Percent Effect (30 µM, 30.03 µM): -4.697%

CN(C)C(=O)C1(Oc2ccc(Cl)cc2)CCNCC1
Percent Effect (30.3 µM, […]): -28.66%

O=C(N[C@@H]1CCCNC1)C1(Oc2ccc(Cl)cc2)CCNCC1
Percent Effect (30 µM, 30.03 µM): -80.08%

Cc1ccc(OC2(C(=O)N(C)Cc3ccoc3)CCNCC2)cc1
Percent Effect (30.3 µM, […]): 91.09%

CN(Cc1ccncn1)C(=O)C1(Oc2ccc(Cl)cc2)CCNCC1
Percent Effect (30.3 µM, […]): -35.89%

CC(C)CN1CCC2(CCN(Cc3ccsc3)CC2)C1=O
Percent Effect (30.3 µM, […]): 2.917%

CC(C)CNC(=O)N1CCC2(CC1)OC(C(N)=O)Cn1ccnc12.O=C(O)C(F)(F)F (centres undefined)
Percent Effect (30.3 µM, […]): -37.34%

COCC[C@]1(O)CCN(Cc2nnc(C)s2)C[C@H]1C
Percent Effect (30.3 µM, […]): -14.31%

O=C(O)C(F)(F)F.O=C(c1cccnc1)N1CCCC2(COCCN(c3ccccc3)C2)C1 (centres undefined)
Percent Effect (30.3 µM, […]): -43.99%

Cc1ccc(CN2CC[C@@H](O)[C@@H]2Cc2cnn(C)c2)o1.O=C(O)C(F)(F)F
Percent Effect (30.3 µM, […]): -387.9%

CNC(=O)C1(CCCc2ccncc2)CCCCN1.Cl (centres undefined)
Percent Effect (30.3 µM, […]): -5.403%

COCCOC1CCN(C(C(=O)O)c2ccc(OC)c(F)c2)CC1 (centres undefined)
Percent Effect (30.3 µM, […]): -2.66%

O=C(O)c1cc(/C=C/c2cccc3ccccc23)ncn1
Percent Effect (30 µM, 30.03 µM): 18.14%

Cn1ccnc1CN1CCC2(COCCN(Cc3ccsc3)C2)C1 (centres undefined)
Percent Effect (30 µM, 30.03 µM): 61.78%

Cn1ccnc1CN1CCC2(CC1)COCCN(c1ncccn1)C2
Percent Effect (30.3 µM, […]): 7.51%

Cn1ccnc1CN1CCC2(COCCN(S(=O)(=O)C3CC3)C2)C1 (centres undefined)
Percent Effect (30.3 µM, […]): 11.66%

Cc1noc(CN2C[C@H]3CC[C@@H]2CN(C2Cc4ccccc4C2)C3)n1
Percent Effect (30 µM, 30.03 µM): 16.7%

CC(=O)Nc1nc(C2CCN(C(=O)c3cccnc3)CC2)cs1
Percent Effect (30 µM, 30.03 µM): 31.28%

Cc1noc(C)c1CN1CCc2ncnc(-c3ccc(F)cc3)c2CC1.O=C(O)C(F)(F)F
Percent Effect (30.3 µM, […]): -81.82%

CCS(=O)(=O)NCCNc1cc(-n2cccc2)ncn1
Percent Effect (30.3 µM, […]): 14.19%

O=S(=O)(NCCNc1cc(-n2cccc2)ncn1)c1cccs1
Percent Effect (30.3 µM, […]): 16.28%

Cc1ccc(S(=O)(=O)NCCNc2cc(-n3cccc3)ncn2)c(C)c1
Percent Effect (30.3 µM, […]): 53.4%

CNC(=O)CN1CCCC12CCN(C(=O)c1cccc(F)c1)CC2.O=C(O)C(F)(F)F
Percent Effect (30.3 µM, […]): -1.054%

O=C(NCc1ccco1)[C@H]1C[C@@H]2CCN(c3nncs3)C[C@H]2O1.O=C(O)C(F)(F)F
Percent Effect (30.3 µM, […]): -27.54%

COc1cc2nc(NCc3cc(C)on3)nc(N)c2cc1OC
Percent Effect (30.3 µM, […]): -6.228%

COc1ccccc1NCC(=O)NCc1scnc1C
Percent Effect (30 µM, 30.03 µM): -18.47%

COc1cc2nc(NCc3scnc3C)nc(N)c2cc1OC
Percent Effect (30.3 µM, […]): 86.68%

COCCN1CCc2cc(C(=O)O)c(NCC3CC3)nc2CC1.O=C(O)C(F)(F)F.O=C(O)C(F)(F)F
Percent Effect (30.3 µM, […]): -92.37%

CCCn1nccc1C(=O)Nc1nc(C)c(C)s1
Percent Effect (30.3 µM, […]): 41.43%

CCCn1nccc1C(=O)Nc1ncc(C)s1
Percent Effect (30.3 µM, […]): 83.34%

CCn1nccc1C(=O)Nc1nc(C)c(C(C)=O)s1
Percent Effect (30.3 µM, […]): -2.793%

COCC1CC2(CCN(Cc3ccco3)CC2)CN1C(C)C.O=C(O)C(F)(F)F.O=C(O)C(F)(F)F (centres undefined)
Percent Effect (30 µM, 30.03 µM): 42.98%

COc1cc(N2CCCC(c3nccn3Cc3cscn3)C2)nc(N)n1 (centres undefined)
Percent Effect (30 µM, 30.03 µM): 59%

COc1cc(N2CCCC(c3nccn3CCN(C)C)C2)nc(N)n1 (centres undefined)
Percent Effect (30 µM, 30.03 µM): 42.15%

COCCn1ccnc1C1CCCN(c2cc(OC)nc(N)n2)C1 (centres undefined)
Percent Effect (30 µM, 30.03 µM): -68.81%

Source: ChEMBL document CHEMBL3988442, “University of Dundee, Small-Polar-MMV Screening Library” (2021)
